Measurements from PubChem BioAssay (Tox21).
Results filed as inconclusive are left out. Calls of active or inactive are those of the source. Calls follow the shape of the dose curve; as a rule, active = well fitted curve in the direction sought with a large enough effect in the repeat runs; inconclusive = weak or mixed curves; inactive = no such curve, though single readings can be large; an effect the other way counts as inactive or inconclusive.

Experiments:
[1] = qHTS RealTime-Glo MT Cell Viability Assay in HepG2 cells - 40 hour (AID 1224870); also: nearly all actives have a fitted effect of over 50% in size
Procedure, shortened: (§1)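 HepG2 cells mixed with RealTime-Glo MT reagents (NanoLuc plus cell-permeant prosubstrate) were seeded at 600 cells/well, incubated 5 h at 37 C/5% CO2, then pinned with compounds in DMSO; nonlytic luminescence tracked viability during 40 h treatment.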

[2] = A CellTox Green Cytotoxicity Assay to monitor cytotoxicity in HEK293 cells - 40 hour (AID 1224871); also: nearly all actives have a fitted effect of over 45% in size
Procedure, shortened: (§2)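 Read-out: fluorescence of a cell-impermeant cyanine dye staining DNA of dead cells, proportional to cytotoxicity. HEK293, 600 cells/well with reagent, compound (23 nL DMSO) added after 5 h; reads at 0, 8, 16, 24, 32, 40 h.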

[3] = qHTS RealTime-Glo MT Cell Viability Assay in HEK293 cells - 16 hour (AID 1224872); also: top concentration of the series differs between compounds; nearly all actives have a fitted effect of over 50% in size
Procedure, shortened: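 Viability tracked continuously by luminescence as live cells reduce a prosubstrate for NanoLuc; HEK293 cells preincubated 5 h, compound-treated at 37 C, and read at 0, 8, 16, 24, 32 and 40 h.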

[4] = qHTS RealTime-Glo MT Cell Viability Assay in HepG2 cells - 8 hour (AID 1224873); also: nearly all actives have a fitted effect of over 55% in size
Procedure, shortened: as §1

[5] = qHTS RealTime-Glo MT Cell Viability Assay in HEK293 cells - 40 hour (AID 1224874); conditions: RealTime-Glo luminescence; max response: stronger effect = lower value; also: nearly all actives have a fitted effect of over 50% in size
Procedure, shortened: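 Luminescence readout at each listed time point; HEK293, 600 cells/well, RealTime-Glo MT reagent added with cells; compounds pinned (23 nL in DMSO) after 5 h at 37 C; continuous culture at 37 C.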

[6] = A CellTox Green Cytotoxicity Assay to monitor cytotoxicity in HEK293 cells - 24 hour (AID 1224875); also: series mostly up to about 77 µM; nearly all actives have a fitted effect of over 45% in size
Procedure, shortened: as §2

[7] = A CellTox Green Cytotoxicity Assay to monitor cytotoxicity in HepG2 cells - 16 hour (AID 1224876); also: nearly all actives have a fitted effect of over 45% in size
Procedure, shortened: (§3)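 HepG2, 600 cells/well premixed w/ CellTox Green; 5 h settle, 37 C/5% CO2; pintool cpd add (DMSO); 37 C, 40 h; fluorescence read at 0, 8, 16, 24, 32, 40 h.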

[8] = qHTS RealTime-Glo MT Cell Viability Assay in HepG2 cells - 32 hour (AID 1224877); also: nearly all actives have a fitted effect of over 55% in size
Procedure, shortened: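 Viability was tracked continuously by NanoLuc luminescence from prosubstrate reduced by living HepG2 cells, at successive time points over 40 h of compound exposure. Cells with reagent were preincubated 5 h at 37 °C before compound addition.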

[9] = A CellTox Green Cytotoxicity Assay to monitor cytotoxicity in HepG2 cells - 24 hour (AID 1224878); also: nearly all actives have a fitted effect of over 45% in size
Procedure, shortened: as §3

[10] = A CellTox Green Cytotoxicity Assay to monitor cytotoxicity in HepG2 cells - 40 hour (AID 1224879); also: nearly all actives have a fitted effect of over 40% in size
Procedure, shortened: as §3
% is scaled to controls: 0 for no effect and ±100 for the full control effect.

CCCCCCCCCCCCCCCCCC(=O)OCCCCCCCCCCCCCC(C)C
inactive: Potency [1] | Potency [2] | Potency [3] | outcome [4] | max response [5] 1.07% | Potency [6] | Potency [7] | Potency [8] | Potency [9] | Potency [10]

C1=C\CC/C=C\CC/C=C\CC/1
inactive: Potency [1] | Potency [2] | Potency [3] | outcome [4] | max response [5] 24.2% | Potency [6] | Potency [7] | Potency [8] | Potency [9] | Potency [10]

CCO[Si](C)(OCC)OCC
inactive: Potency [1] | Potency [2] | Potency [3] | outcome [4] | max response [5] 3.57% | Potency [6] | Potency [7] | Potency [8] | Potency [9] | Potency [10]

O=C(O)c1ccccc1-c1ccc(C(F)(F)F)cc1
inactive: Potency [1] | Potency [2] | Potency [3] | outcome [4] | max response [5] 7.22% | Potency [6] | Potency [7] | Potency [8] | Potency [9] | Potency [10]

N#CC1(O)CCCCC1
inactive: Potency [1] | Potency [2] | Potency [3] | outcome [4] | max response [5] -16.1% | Potency [6] | Potency [7] | Potency [8] | Potency [9]

O=S(=O)(c1cccc2cnccc12)N1CCCNCC1
inactive: Potency [1] | Potency [2] | Potency [3] | outcome [4] | max response [5] 8.06% | Potency [6] | Potency [7] | Potency [8] | Potency [9]

CCN(CC)C(=O)c1ccc(O)c(OC)c1
inactive: Potency [1] | Potency [2] | Potency [3] | outcome [4] | max response [5] 1.73% | Potency [6] | Potency [7] | Potency [8] | Potency [9]

NC1CCN(c2cccc(Cl)n2)CC1
inactive: Potency [1] | Potency [2] | Potency [3] | outcome [4] | max response [5] -1.03% | Potency [6] | Potency [7] | Potency [8] | Potency [9] | Potency [10]

COc1cc(C(=O)N2CCOCC2)cc(OC)c1OC
inactive: Potency [1] | Potency [2] | Potency [3] | outcome [4] | max response [5] 11.2% | Potency [6] | Potency [7] | Potency [8] | Potency [9] | Potency [10]

COCCOC(=O)CC#N
inactive: Potency [1] | Potency [2] | Potency [3] | outcome [4] | max response [5] 1.9% | Potency [6] | Potency [7] | Potency [8] | Potency [9] | Potency [10]

Oc1ccc2c(c1)OC[C@@H](N1CCC(O)(c3ccc(F)cc3)CC1)[C@H]2O
inactive: Potency [1] | Potency [2] | Potency [3] | outcome [4] | max response [5] -13.9% | Potency [6] | Potency [7] | Potency [8] | Potency [9]

CCCC(=O)O[C@]1(C(=O)CCl)[C@@H](C)C[C@H]2[C@@H]3CCC4=CC(=O)C=C[C@]4(C)[C@@]3(F)C(=O)C[C@@]21C
inactive: Potency [1] | Potency [2] | Potency [3] | outcome [4] | max response [5] -19.8% | Potency [6] | Potency [7] | Potency [8] | Potency [9] | Potency [10]

CCOC(=O)[C@H](CCc1ccccc1)N[C@@H](C)C(=O)N1CCC[C@H]1C(=O)O
inactive: Potency [1] | Potency [2] | Potency [3] | outcome [4] | max response [5] -0.439% | Potency [6] | Potency [7] | Potency [8] | Potency [9] | Potency [10]

CCCOCC(C)OCC(C)O (stereo not given)
inactive: Potency [1] | Potency [2] | Potency [3] | outcome [4] | max response [5] 5.98% | Potency [6] | Potency [7] | Potency [8] | Potency [9] | Potency [10]

O=S(=O)(O)c1ccccc1O
inactive: Potency [1] | Potency [2] | Potency [3] | outcome [4] | max response [5] 8.61% | Potency [6] | Potency [7] | Potency [8] | Potency [9] | Potency [10]

OCCCCCCO
inactive: Potency [1] | Potency [2] | Potency [3] | outcome [4] | max response [5] -17.6% | Potency [6] | Potency [7] | Potency [8] | Potency [9] | Potency [10]

CCCCCCC(=O)OCC
inactive: Potency [1] | Potency [2] | Potency [3] | outcome [4] | max response [5] 14.5% | Potency [6] | Potency [7] | Potency [8] | Potency [9] | Potency [10]

CCCCOCC(C)OCC(C)O (stereo not given)
inactive: Potency [1] | Potency [2] | Potency [3] | outcome [4] | max response [5] 2.63% | Potency [6] | Potency [7] | Potency [8] | Potency [9] | Potency [10]

CCCC=O
inactive: Potency [1] | Potency [2] | Potency [3] | outcome [4] | max response [5] 6.1% | Potency [6] | Potency [7] | Potency [8] | Potency [9] | Potency [10]

CCCc1ccccc1O
inactive: Potency [1] | Potency [2] | Potency [3] | outcome [4] | max response [5] -8.16% | Potency [6] | Potency [8] | Potency [9] | Potency [10]

Cc1nccn1CC1CCc2c(c3ccccc3n2C)C1=O (stereo not given)
inactive: Potency [1] | Potency [2] | Potency [3] | outcome [4] | max response [5] -14.4% | Potency [6] | Potency [7] | Potency [8] | Potency [9] | Potency [10]

OC/C=C/c1ccccc1
inactive: Potency [1] | Potency [2] | Potency [3] | outcome [4] | max response [5] 21.7% | Potency [6] | Potency [7] | Potency [8] | Potency [9] | Potency [10]
